Experiment [1] in a line: qHTS of pediatric cancer cell lines to identify multiple opportunities for drug repurposing: Primary screen for BT-37 cells (AID 1347094). Note: potency is the fitted concentration of half-maximal effect. As to conditions: BT-37 viability, CellTiter-Glo luminescence, 48 h; series mostly up to 116 µM. In short, it runs like this:
(§1)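 CRCs from 8- or 11-point titrations (lowest final 0.59 nM NPC, 0.78 nM MIPE). Cell viability: CellTiter-Glo after 48 h incubation, 15 min room-temperature development, luminescence imaging.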
Background: Quantitative high-throughput screening tests each substance at several concentrations.

A short description of experiment [2]: qHTS of pediatric cancer cell lines to identify multiple opportunities for drug repurposing: Primary screen for NB-EBc1 cells (AID 1347095). Particulars: NB-EBc1 neuroblastoma viability, CellTiter-Glo luminescence, 48 h; series mostly up to 92.7 µM. An outline of the steps:
as §1

The nature of experiment [3]: qHTS of pediatric cancer cell lines to identify multiple opportunities for drug repurposing: Primary screen for U-2 OS cells (AID 1347096). Note: nearly all actives have a fitted effect of over 50% in size. Note: potency is the fitted concentration of half-maximal effect. Particulars: U-2 OS viability, CellTiter-Glo luminescence, 48 h; series mostly up to 92.7 µM. In short, it runs like this: (§2)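 Cells (500-1,000/well) in growth media were settled 5 h at 37 degrees C, then given compounds for 48 h. Viability was read as CellTiter-Glo luminescence. Primary runs used MIPE at 11 points (0.78 nM-46 µM) and NPC at 8 points (0.59 nM-46 µM); follow-ups used 11 points.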

The nature of experiment [4]: qHTS of pediatric cancer cell lines to identify multiple opportunities for drug repurposing: Primary screen for SK-N-SH cells (AID 1347098). Note: nearly all actives have a fitted effect of over 65% in size. Note: potency is the fitted concentration of half-maximal effect. Particulars: SK-N-SH viability, CellTiter-Glo luminescence, 48 h; series mostly up to 115 µM. In short, it runs like this: (§3)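 Cells (500-1,000/well) rested 5 h, then received compounds for 48 h; metabolically active cells were measured by CellTiter-Glo luminescence. Final concentrations spanned up to 46 µM (MIPE, 11-point) or 0.59 nM-46 µM (NPC, 8-point) in primary screens, 11-point in follow-ups.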

A short description of experiment [5]: qHTS of pediatric cancer cell lines to identify multiple opportunities for drug repurposing: Primary screen for NB1643 cells (AID 1347099). Note: nearly all actives have a fitted effect of over 50% in size. Note: potency is the fitted concentration of half-maximal effect. Particulars: NB1643 neuroblastoma viability, CellTiter-Glo luminescence, 48 h; series mostly up to 92.7 µM. In short, it runs like this: as §1
The nature of experiment [6]: qHTS of pediatric cancer cell lines to identify multiple opportunities for drug repurposing: Primary screen for LAN-5 cells (AID 1347100). As to conditions: LAN-5 neuroblastoma viability, CellTiter-Glo luminescence, 48 h; series mostly up to 92.7 µM. An outline of the steps:
as §2

Experiment [7] is described as follows: qHTS of pediatric cancer cell lines to identify multiple opportunities for drug repurposing: Primary screen for BT-12 cells (AID 1347101). Note: nearly all actives have a fitted effect of over 25% in size. Note: potency is the fitted concentration of half-maximal effect. Particulars: BT-12 viability, CellTiter-Glo luminescence, 48 h; series mostly up to 116 µM. In short, it runs like this: as §3
Experiment [8] in a line: qHTS of pediatric cancer cell lines to identify multiple opportunities for drug repurposing: Primary screen for Rh18 cells (AID 1347102). Note: nearly all actives have a fitted effect of over 65% in size. Note: potency is the fitted concentration of half-maximal effect. As to conditions: Rh18 rhabdomyosarcoma viability, CellTiter-Glo luminescence, 48 h; series mostly up to 92.7 µM. In short, it runs like this: as §2
Experiment [9] is described as follows: qHTS of pediatric cancer cell lines to identify multiple opportunities for drug repurposing: Primary screen for OHS-50 cells (AID 1347103). Note: nearly all actives have a fitted effect of over 40% in size. Note: potency is the fitted concentration of half-maximal effect. As to conditions: OHS-50 osteosarcoma viability, CellTiter-Glo luminescence, 48 h; series mostly up to 116 µM. An outline of the steps:
as §3

The nature of experiment [10]: qHTS of pediatric cancer cell lines to identify multiple opportunities for drug repurposing: Primary screen for RD cells (AID 1347104). Note: nearly all actives have a fitted effect of over 55% in size. Note: potency is the fitted concentration of half-maximal effect. As to conditions: RD rhabdomyosarcoma viability, CellTiter-Glo luminescence, 48 h; series mostly up to 92.7 µM. An outline of the steps: as §1
Experiment [11] is described as follows: qHTS of pediatric cancer cell lines to identify multiple opportunities for drug repurposing: Primary screen for MG 63 (6-TG R) cells (AID 1347105). Note: nearly all actives have a fitted effect of over 50% in size. Note: potency is the fitted concentration of half-maximal effect. As to conditions: MG 63 (6-TG R) viability, CellTiter-Glo, 48 h; series mostly up to 92.7 µM. An outline of the steps: as §1
Experiment [12] is described as follows: qHTS of pediatric cancer cell lines to identify multiple opportunities for drug repurposing: Primary screen for control Hh wild type fibroblast cells (AID 1347106).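 Note: a drop in luminescence marks cytotoxicity and a rise apparent proliferation; nearly all actives have a fitted effect of over 55% in size.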 As to conditions: Hh wild-type fibroblast viability, CellTiter-Glo luminescence, 48 h; series mostly up to 92.7 µM. An outline of the steps:
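Viability after 48 h compound treatment at 37C, 500-1,000 cells/well, read as ATP luminescence with CellTiter-Glo. Primary screens used 11-point (MIPE, 0.78 nM-46 µM) or 8-point (NPC, 0.59 nM-46 µM) final concentrations; follow-up screens used 11-point dilutions.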

Experiment [13] can be described thus: qHTS of pediatric cancer cell lines to identify multiple opportunities for drug repurposing: Primary screen for Rh30 cells (AID 1347107). Note: nearly all actives have a fitted effect of over 75% in size. Note: potency is the fitted concentration of half-maximal effect. Particulars: Rh30 rhabdomyosarcoma viability, CellTiter-Glo luminescence, 48 h; series mostly up to 92.7 µM. In short, it runs like this: as §2
Experiment [14] in a line: qHTS of pediatric cancer cell lines to identify multiple opportunities for drug repurposing: Primary screen for Rh41 cells (AID 1347108). Note: nearly all actives have a fitted effect of over 70% in size. Note: potency is the fitted concentration of half-maximal effect. Particulars: Rh41 rhabdomyosarcoma viability, CellTiter-Glo luminescence, 48 h; series mostly up to 92.7 µM. An outline of the steps:
as §1

The nature of experiment [15]: qHTS of pediatric cancer cell lines to identify multiple opportunities for drug repurposing: Primary screen for Saos-2 cells (AID 1347097). Note: potency is the fitted concentration of half-maximal effect; nearly all actives have a fitted effect of over 40% in size. Particulars: Saos-2 viability, CellTiter-Glo ATP luminescence, 48 h. In short, it runs like this: as §1
Experiment [16] can be described thus: qHTS of pediatric cancer cell lines to identify multiple opportunities for drug repurposing: Confirmatory screen for NB1643 cells (AID 1347109). Note: potency is the fitted concentration of half-maximal effect; nearly all actives have a fitted effect of over 45% in size. As to conditions: NB1643 neuroblastoma cell viability. An outline of the steps:
as §2

Experiment [17] is described as follows: qHTS of pediatric cancer cell lines to identify multiple opportunities for drug repurposing: Confirmatory screen for A673 cells (AID 1347110).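 Note: potency is the fitted concentration of half-maximal effect; cells exposed to compound for 48 h before the viability read; nearly all actives have a fitted effect of over 65% in size.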 Particulars: A673 Ewing sarcoma cell viability. In short, it runs like this:
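Viability was read as ATP luminescence (CellTiter-Glo) after 48 h of compound exposure at 37 C in A673 cells seeded at 500-1,000/well. Titrations reached 46 uM final, with 11 points in the confirmatory screen. Concentration-response curves were fitted directly.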

A short description of experiment [18]: qHTS of pediatric cancer cell lines to identify multiple opportunities for drug repurposing: Confirmatory screen for SK-N-MC cells (AID 1347111).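 Note: potency is the fitted concentration of half-maximal effect; cells exposed to compound for 48 h before the readout; nearly all actives have a fitted effect of over 70% in size.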 As to conditions: SK-N-MC cell viability. In short, it runs like this:
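Metabolically active cells were quantified by ATP-dependent luminescence (CellTiter-Glo, 15 min at room temperature) following 48 h treatment. Cells had been plated at 500-1,000 per well and settled for 5 h beforehand.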

A short description of experiment [19]: qHTS of pediatric cancer cell lines to identify multiple opportunities for drug repurposing: Confirmatory screen for BT-12 cells (AID 1347112). Note: potency is the fitted concentration of half-maximal effect; nearly all actives have a fitted effect of over 55% in size. Particulars: BT-12 rhabdoid tumor cells, viability. In short, it runs like this:
as §2

Experiment [20] can be described thus: qHTS of pediatric cancer cell lines to identify multiple opportunities for drug repurposing: Confirmatory screen for LAN-5 cells (AID 1347113). Note: potency is the fitted concentration of half-maximal effect; nearly all actives have a fitted effect of over 65% in size. Particulars: LAN-5 neuroblastoma cell viability. In short, it runs like this:
as §2

Results filed as inconclusive are left out. Active and inactive are the calls of the source. Calls come from the whole dose curve; as a rule, active = well fitted curve in the direction sought with a large enough effect; inconclusive = small, poorly fitted or top-dose-only effect, or another doubt; inactive = no such curve, though single readings can be large; an effect the other way counts as inactive or inconclusive.

For `CCCSP(=O)(OCC)SCCC`, the Potency entry in [1], in [3], in experiment [4], in experiment [5], in experiment [7] and in experiment [8] was “inactive” in each case. Further, the Potency entry in experiment [9], in experiment [10], in experiment [11], in [13] and in [14] was “inactive” throughout. Moreover, the call in experiment [2], in [6] and in [12] was inactive.
Take `C[CH2][Hg][S]c1ccccc1C(=O)O`: the Potency in experiment [1] is 12.3 µM (active); in experiment [3], 6.68 µM (active); in [15], 0.841 µM (active); in [4], 3.07 µM (active); in [5], 2.37 µM (active); in experiment [7], 3.47 µM (active). Besides, the Potency was 4.73 µM (active) in experiment [8]; 3.89 µM (active) in experiment [9]; 4.73 µM (active) in experiment [10]; 2.66 µM (active) in experiment [11]; 2.66 µM (active) in experiment [13]; 2.37 µM (active) in experiment [14]. The Potency in experiment [16] was 2.93 µM (active); in experiment [17], 7.37 µM (active); in experiment [18] it was 2.93 µM (active); in experiment [19], 6.57 µM (active); in experiment [20] it was 4.65 µM (active). In addition, the result in experiment [12] was inactive.

(Values after PubChem BioAssay (NCATS).)
